Screening data deposited in PubChem by National Center for Advancing Translational Sciences (NCATS).
The sample as a whole holds a higher share of hits than the screen did.
KDM5B inh: KDM5B demethylase inhibition | Q9UGL1 | 220,000 tested, 2.6% active | KDM5B demethylase, FDH-coupled NADH fluorescence (FDH is formaldehyde dehydrogenase) | Potency, µM (series often up to 57.7 µM), hits mostly inhibitors | AID 1347165; active means well fitted inhibition curve with a large enough effect; further: 0% is about no effect; nearly all actives have a fitted effect of over 70% in size
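Compound dilutions met 200 nM (final) KDM5BΔAP for 10 min at room temperature before substrate addition. The substrate mix held 12.5 µM H3K4me3 with cofactors 25 µM α-ketoglutarate and 50 µM Fe²⁺. NADH signal gain over 30 min defined activity.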
Numbers without * were called inactive; i = inactive. Potency means the concentration at half of the fitted maximal effect.

SMILES	KDM5B inh
CN1c2cccnc2CN(C2CCC(CO)CC2)CC[C@H]1CO (some centres undefined)	i
COC(=O)CNC(=O)c1cc(-c2cccc(C(F)(F)F)c2)c2nncn2n1	79.4µM*
O=C(NCc1nnc2ccc(-c3ccc(F)cc3)nn12)c1ccc(Cl)s1	28.2µM*
O=c1ncn(CC2CC2)c2ccc(-c3ccc4c(c3)OCO4)nc12	i
CC1(C)CC(C(CC(=O)O)Cc2ccccc2)CCO1 (centres undefined)	i
CCOc1ccccc1NC(=O)N(C)Cc1nc(-c2ccccc2C)oc1C	i
CCCOc1ccccc1C(=O)N1CCC(c2nc3ccccc3o2)CC1	i
COCCOC1CCN(C(=O)Cc2c(C)noc2C)CC1	i
COc1ccc(CNC(=O)Cn2c(=O)nc(-c3ccccc3)c3ccccc32)cc1OC	i
CCCNC(=O)NC(=O)COC(=O)c1cc(-c2ccco2)nc2ccccc12	i
Cc1cccc(-c2cnc3n[nH]c(-c4ccccc4)c3n2)c1	35.5µM*
Cc1c(C(=O)N2CCCCCC2)sc2nc(-c3ccc(F)cc3)cn12	i
COc1cccc(Nc2ccc3c(n2)C(C)(C(=O)NCc2ccco2)CN(C)C3)c1 (centres undefined)	28.2µM*
CCCCn1c(SCC(=O)NCc2ccccc2)nc2cc(C(=O)OC)ccc2c1=O	i
Cc1nn2c(c1-c1ccccc1OCc1ccccc1)N(C(=O)Cc1ccccn1)CCC2	i
CC(=O)Nc1ccc(C(=O)N2C3CCC2CN(Cc2cccnc2)C3)cc1	i
CCN(CC)Cc1cc(-c2nc(C3CCOC3)no2)c(-c2ccccc2)o1 (centres undefined)	25.1µM*
COc1cc2c(c(OC)c1)C(c1ccccc1)C1=C(CCCC1=O)N2 (centres undefined)	i
O=C(c1cccc(Cl)c1)N(Cc1ccco1)c1ccccc1	i
C/C=C/Cn1c(SCCCCC)nc2c1c(=O)[nH]c(=O)n2C	i
Cc1cc(F)ccc1S(=O)(=O)N(Cc1nccn1C)C1CC1	i
COc1ccc(NC(=O)c2cccs2)cn1	i
CC(Nc1oc(Cc2cccc3ccccc23)nc1C#N)c1ccccc1 (centres undefined)	i
O=C(NC1CC1)c1ccc2nnc(-c3cccnc3)n2c1	112µM*
Fc1cccc(NC(=S)NC2CC2)c1	i
SMILES	KDM5B inh
Cc1ccc(C#N)c(NCc2cccnc2Oc2cccc(C(F)(F)F)c2)n1	25.1µM*
COc1ccc(C(NC(=O)Cc2ccccc2)c2ccc(OC)c(OC)c2)cc1OC	i
CC(=O)c1c(C)nn(CCC(=O)N[C@@H]2CCNC[C@H]2O)c1C	i
Cc1nnc(-c2cc(-c3cccnc3)ccn2)n1C1CCCCC1	i
CN(C)C(CNC(=O)CCc1ncc(-c2ccc(F)cc2)o1)c1ccco1 (centres undefined)	i
O=S(=O)(NCc1ccccc1Cn1cccn1)c1ccc(F)cc1F	i
N#C/C(=C/c1ccc(-c2ccccc2)cc1)C(=O)Nc1ccc(N2CCOCC2)cc1	i
O=C(O)C/C(=C/c1cc(Br)cs1)c1nc2ccccc2o1	i
Cc1c(C#N)c(NC(=O)CSc2nnnn2C2CCCC2)n(CC2CCCO2)c1C (centres undefined)	i
CC(=O)Nc1cccc(Oc2ccc3nnc(-c4ccc(Br)cc4)n3n2)c1	i
O=C(NC1CCc2nnc(C3CC3)n2CC1)c1cccs1 (centres undefined)	i
N#Cc1cccc(Cn2cnc3c(Cl)cc(Cl)cc3c2=O)c1	i
COc1ccc(S(=O)(=O)N2CCc3nc4cc[nH]n4c(=O)c3C2)cc1Cl	25.1µM*
O=C(c1cnc2c(O)cccn2c1=O)N1CCC2(CC1)OCCCC2O (centres undefined)	31.6µM*
OC1CC(c2cc(N3CCC(c4nc5ccccc5[nH]4)CC3)ncn2)C1 (centres undefined)	i
COCCNc1oc(-c2ccc(OC)cc2)nc1S(=O)(=O)c1ccccc1	i
Cc1ccc(S(=O)(=O)CC(=O)Nc2cc(C(C)C)no2)cc1	i
Cc1ccc2occ(CC(=O)Nc3sc4c(c3C(=O)NCc3ccco3)CCCC4)c2c1	i
O=C(NCCc1c[nH]c2ccc(Cl)cc12)C1CCN(c2nc(Cl)nc3nc[nH]c23)CC1	i
CC(C)(C)NC(=O)COC(c1ccccc1)c1ccccc1	i
CN(C)c1ccc(-c2nc(C3CC(=O)N(c4ccc(Cl)cc4)C3)no2)cc1 (centres undefined)	3.98µM*
O=C(NCCc1ccc(Cl)cc1)c1cc(-c2cccc(C(F)(F)F)c2)c2nncn2n1	79.4µM*
Clc1ccc(-c2noc(CNc3ccc(Br)cc3)n2)cc1	i
CC(=O)NC1(C)CCN(Cc2cccc(-c3cccc4ncccc34)c2)C1 (centres undefined)	39.8µM*
CCc1ccccc1NC(=O)Cn1cnc2c1c(=O)n(C)c(=O)n2C	i
SMILES	KDM5B inh
CN(C)C[C@@H]1CN(C2CCOCC2)C[C@H]1NC(=O)c1ccc2cc[nH]c2c1	i
CCN1CCN(c2nc(SC)nc(-c3ccc(Cl)cc3)c2C#N)CC1	i
Nc1cc(N)nc(SCCC(=O)Nc2ccccc2F)n1	i
c1ccc(-c2c3c(ccc4ccccc43)[o+]c3ccc4ccccc4c23)cc1	i
Cc1c(C)n2c3c(=O)[nH]c(=O)n(C)c3nc2n1CCNc1ccccc1Cl	i
O=c1c2nc(-c3ccccc3)ccc2ncn1-c1ccccc1	39.8µM*
CCn1nc(C(=O)Nc2ccc(C)c(S(=O)(=O)N(C)C)c2)c2ccccc2c1=O	i
CNC(=O)[C@@H]1CN(C(=O)c2nccc3ccccc23)C[C@H]1COC	i
O=C1/C(=C/c2ccc(OCc3ccccc3)cc2)CCc2ccccc21	i
O=S(=O)(c1ccc(F)cc1)N1CCCN(c2nccc(C(F)(F)F)n2)CC1	i
CC1(C)CC(=O)CC(C)(C)N1	i
CCc1nnc(NC(=O)Cn2ccc3ccc(Cl)cc32)s1	i
CCC(C)C(C(=O)NCc1ccc(C(=O)OC)cc1)c1ccccc1 (centres undefined)	i
CC(=O)c1c(C)nn(CC(=O)N2CCn3nc(Cc4ccccc4)cc3C2)c1C	i
O=C(Cc1c[nH]c2ncc(-c3ccc(F)cc3)cc12)N1CCOCC1	28.2µM*
Cc1cc(C)cc(NC(=O)c2nc3ccccc3nc2N2CCN(C)CC2)c1	i
CC(C)NC(=O)Cn1ccn2nc(-c3ccccc3)c(CO)c2c1=O	i
CCCCCN1CCN(c2nc3c(c(=O)[nH]c(=O)n3C)n2Cc2ccccc2C)CC1	i
